Source: PubChem
The list is not random: actives were taken first. Their share in the collection is about 6.1%.
D3 ag: qHTS of D3 Dopamine Receptor Agonist: qHTS. 410,000 compounds, 0.58% hits. D(3) dopamine receptor (Homo sapiens), P35462. D3R DiscoveRx beta-arrestin cells, luminescence, 90 min. max activation, %; in the data active = max activation above about 30%; also: 0% is about no effect
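Agonist-mode cell screen: cells plated at 1500/well and incubated overnight at 37 °C, then exposed to library compounds for 90 min at 37 °C. Detection reagent was added for 30–60 min at room temperature, and luminescence was read.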
D3 antag: qHTS of D3 Dopamine Receptor Antagonist: qHTS. 360,000 compounds, 2.5% hits. max response, negative = inhibition, %. D(3) dopamine receptor (Homo sapiens), P35462. D3R cells, DiscoveRx beta-arrestin luminescence, antagonist mode; active compounds read low. AID 652054, 2013; in the data active = max response below about -50%; also: % is scaled to controls: 0 for no effect and ±100 for the full control effect
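Cells plated overnight at 1500 cells/well, then exposed to library compounds with dopamine controls for 90 minutes at 37 degrees C. DiscoveRx reagent added for 30–60 minutes at room temperature; luminescence read, quantitative HTS format.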
D1 ag: Allosteric Agonists of the Human D1 Dopamine Receptor: qHTS; 360,000 compounds, 1% hits; HEK293 T-REx D1 cells, calcium flux, agonist mode; activation, % at 2 µM; in the data active = activation above about 30%; also: 0% is about no effect
Target sequence (P21728 whole entry, looked up): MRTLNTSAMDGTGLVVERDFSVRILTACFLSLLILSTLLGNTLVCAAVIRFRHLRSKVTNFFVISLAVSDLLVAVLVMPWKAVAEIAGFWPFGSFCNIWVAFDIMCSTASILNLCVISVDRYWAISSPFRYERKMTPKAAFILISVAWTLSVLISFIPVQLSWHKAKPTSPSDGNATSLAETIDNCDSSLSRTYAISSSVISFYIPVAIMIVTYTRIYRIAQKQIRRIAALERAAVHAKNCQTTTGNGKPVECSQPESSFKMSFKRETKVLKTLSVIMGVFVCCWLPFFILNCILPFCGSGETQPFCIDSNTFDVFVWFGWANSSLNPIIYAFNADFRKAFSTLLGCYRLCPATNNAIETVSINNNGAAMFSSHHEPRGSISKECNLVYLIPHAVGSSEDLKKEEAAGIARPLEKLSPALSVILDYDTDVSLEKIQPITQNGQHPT
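Inducible HEK293 T-REx D1 cells, force-coupled to calcium signalling, were plated at 4000 cells/well with tetracycline and held overnight at 30 C. After no-wash calcium dye loading, compound-evoked calcium rise over 180 s flagged agonists.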
D1 antagonist: Antagonist of Human D 1 Dopamine Receptor: qHTS; D(1A) dopamine receptor (Homo sapiens), P21728; HEK293 TREx D1 cells, calcium flux, dopamine EC80; active compounds read low; activity change, negative = inhibition, % at 10 µM; 360,000 compounds, 3.2% hits; AID 504652, 2011; in the data active = activity change below about -30%; also: % is scaled to controls: 0 for no effect and ±100 for the full control effect
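Antagonism measured as reduced calcium response to an EC80 dopamine addition following 180 s compound pre-read; cells were inducible HEK293 Trex D1 plated overnight at 30 C, read kinetically at 1 cycle/sec.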
D1 potentiator: Potentiators of Human D1 Dopamine Receptor: qHTS; D(1A) dopamine receptor (Homo sapiens), P21728; HEK293 TREx D1 cells, calcium flux, dopamine EC20 potentiation; potentiation, % at 10 µM; 360,000 compounds, 0.036% hits; AID 504651, 2011; in the data active = potentiation above about 30%; also: 0% is about no effect
The depositor's hits bear a star.

Results for COCCNCCCCOc1c(Cl)cc(C)cc1Br ?
D3 ag: -4; D3 antag: -84*; D1 ag: 13; D1 antagonist: -2; D1 potentiator: -7

What do the screens show for `O=C(O)c1ccc(NC2=C/C(=N/S(=O)(=O)c3cccs3)c3ccccc3C2=O)cc1`?
D3 ag: -21; D3 antag: -84*

How did Cc1ccc2c(C)nc(NC3=NCN(CCc4ccccc4)CN3)nc2c1 do in these assays?
D1 ag: 5; D1 antagonist: -43*; D1 potentiator: -5

What do the screens show for `COc1cccc(NC(=O)CN(C)C(=O)c2cccc(S(=O)(=O)N3CCN(c4ccc(F)cc4)CC3)c2)c1`?
D3 ag: 1; D3 antag: -8; D1 ag: 7; D1 antagonist: -34*; D1 potentiator: -12

What do the screens show for `CCN(CC)c1ccc(C(=O)NNC(=O)CCNC(=O)c2ccccc2)cc1`?
D3 ag: -16; D3 antag: 27; D1 ag: 4; D1 antagonist: -19; D1 potentiator: -3

How did Cc1cc(NC(=O)CSc2nnc(NC(=O)C3CC(=O)N(c4ccccc4)C3)s2)no1 (centres undefined) do in these assays?
D3 ag: 3; D3 antag: -2; D1 ag: 3; D1 antagonist: -46*; D1 potentiator: -8

How did CCOC(=O)c1ccc(/C=C2/C=C(c3ccccc3)N(c3ccc(Cl)c(C(=O)O)c3)C2=O)cc1 do in these assays?
D3 ag: 3; D3 antag: inconclusive; D1 ag: 103*; D1 antagonist: 4; D1 potentiator: -1

Results for Cc1oc2ncnc(N3CCCCC3)c2c1C(=O)N1CCN(c2cccc(C(F)(F)F)c2)CC1 ?
D3 ag: -16; D1 ag: 1; D1 antagonist: 11; D1 potentiator: 7

Results for O=C(Nc1ccccc1)/C(=C/c1ccc(F)cc1)NC(=O)c1ccco1 ?
D3 ag: 9; D3 antag: -9; D1 ag: 0; D1 antagonist: 5; D1 potentiator: -4

What do the screens show for `CCOc1ccc(/C(O)=C/C(=O)C(=O)Nc2ccc(S(=O)(=O)NC(C)=O)cc2)cc1`?
D3 ag: -10; D3 antag: -60*; D1 ag: -1; D1 antagonist: 12; D1 potentiator: -1

What do the screens show for `O=C(NC1CC(=O)N(c2cccc(F)c2)C1)C1CCCC1` (centres undefined)?
D3 ag: -11; D1 ag: 0; D1 potentiator: -1

How did Cc1ccc(OC(=O)c2cccc(S(=O)(=O)N3CCN(C)CC3)c2)c(Br)c1 do in these assays?
D3 ag: 0; D3 antag: 11; D1 ag: 6; D1 antagonist: -32*; D1 potentiator: -10

What do the screens show for `COc1ccc(NC(=S)N(Cc2ccc(C)cc2)Cc2ccccn2)cc1`?
D3 ag: -2; D3 antag: -27; D1 ag: 1; D1 antagonist: -31*; D1 potentiator: -3

What do the screens show for `Cc1ccc(CS(=O)Cc2ccc(C(=O)NCc3ccccc3Cl)o2)cc1` (centres undefined)?
D3 ag: 6; D3 antag: 0; D1 ag: -1; D1 antagonist: 10; D1 potentiator: 8

Results for Cc1cccc(C(=O)Nc2ccc(OCc3cc(=O)n4ccsc4n3)cc2)c1 ?
D3 ag: 1; D1 ag: -2; D1 antagonist: -1; D1 potentiator: -2

How did CSCCC(NC(=O)c1ccco1)C(=O)N1CCN(C(c2ccccc2)c2ccccc2)CC1 (centres undefined) do in these assays?
D3 ag: -2; D3 antag: 0; D1 ag: 4; D1 antagonist: 2; D1 potentiator: 2

Results for O=C(CN1CCC(C(=O)c2ccc(F)cc2)CC1)Nc1ccccc1Cl ?
D3 ag: -23; D3 antag: -57*; D1 ag: 4; D1 antagonist: -3; D1 potentiator: -9

What do the screens show for `O=C(NCc1nnc(-c2cc3ccccc3[nH]2)o1)c1ccccc1`?
D1 ag: 3; D1 antagonist: -11; D1 potentiator: -4

How did COc1ccc(CN2CCC(CO)(CCOc3ccccc3)CC2)cc1C do in these assays?
D3 ag: -9; D3 antag: 2; D1 ag: 48*; D1 antagonist: 17; D1 potentiator: -2

How did O=c1oc2cc(O)ccc2cc1-c1nc2c(s1)CCc1ccccc1-2 do in these assays?
D3 ag: 0; D3 antag: 84; D1 ag: 283*; D1 antagonist: -23; D1 potentiator: -10

Results for O=C(C(O)c1ccc(Br)cc1)N1CCC(Nc2ccc3[nH]ncc3c2)CC1 (centres undefined) ?
D3 ag: -7; D3 antag: -81*

What do the screens show for `COc1ccc(/C=N/NC(=O)c2nc(-c3ccccc3)n(-c3ccccc3)n2)cc1`?
D3 ag: -8; D3 antag: -5; D1 ag: 1; D1 antagonist: 7; D1 potentiator: 4

What do the screens show for `COc1ccc(/C=C(\NC(=O)c2ccccc2)C(=O)N2CCCCC2)cc1OC`?
D3 ag: 3; D3 antag: 16; D1 ag: 7; D1 antagonist: -3; D1 potentiator: -5

Results for O=C(COC(=O)c1ccc(CO)cc1)c1ccc(S(=O)(=O)N2CCCCC2)cc1 ?
D3 ag: 2; D3 antag: -5; D1 ag: 11; D1 antagonist: -32*; D1 potentiator: -6

What do the screens show for `CC(C)[C@H]1C(=O)Nc2ccccc2N1C(=O)N[C@@H](Cc1ccccc1)C(=O)N[C@@H](Cc1ccccc1)C(=O)O`?
D3 ag: 14; D3 antag: -7; D1 ag: 0; D1 antagonist: -31*; D1 potentiator: 0

How did CCCSC1=C(C#N)C(c2ccc(O)c(OC)c2)CC(=O)N1 (centres undefined) do in these assays?
D3 ag: -14; D3 antag: 0; D1 ag: 2; D1 antagonist: -53*

What do the screens show for `Brc1ccc(C[n+]2ccccc2)cc1`?
D3 ag: -6; D3 antag: -4; D1 ag: 0; D1 antagonist: 1; D1 potentiator: -2

How did Cc1cc(Cl)c(OCCCNCc2ccccc2)c(Br)c1 do in these assays?
D3 ag: -11; D3 antag: -62*; D1 ag: 32*; D1 antagonist: 29; D1 potentiator: 3
